# Experimental data taken from PubChem BioAssay (NCATS).
# Results filed as inconclusive are left out. A number with no mark means an inactive call. The source made the active and inactive calls. Calls come from the whole dose curve; as a rule, active = well fitted cell-killing curve with a large enough effect; inconclusive = small, poorly fitted or top-dose-only effect, or effect the other way; inactive = flat fitted curve, though single readings scatter. Where a SMILES comes first, the peptide text is derived from it. The star is where a group is joined. AFC = O=c1cc(C(F)(F)F)c2ccc(N*)cc2o1
# Tested on: OV90
# Assay: Primary qHTS to identify gynecologic anti-cancer compounds using libraries of approved drugs and bioactive compounds (AID 1345084); note: nearly all actives have a fitted effect of over 55% in size
# Conditions: Gynecologic cancer cell panel viability, ATPlite luminescence, 48 h; series mostly up to 57.5 µM; activity change, negative = cytotoxicity: at the top concentration
# In short: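 Cytotoxicity screen measuring ATP content by luciferase luminescence. Each compound is applied at five concentrations for 48 h at 37 C with 5% CO2.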
# % is set by controls: 0 for no effect and ±100 for the full control effect; potency is the fitted concentration of half-maximal effect.
SMILES,Potency,"activity change, negative = cytotoxicity"
O=C(NCC(O)CO)c1ccncc1Nc1ccc(I)cc1F (configuration not stated),79.4 nM (active),
CC1(C)CC2=C3C=CC4C5(C)CCC(O)C(C)(C)C5CCC4(C)C3(C)CCC2(C)C(O)C1 (configuration not stated),,10% [at 25.3 µM]
COC(=O)C1=CO[C@@H](O[C@@H]2O[C@H](CO)[C@@H](O)[C@H](O)[C@H]2O)[C@H]2[C@@H]1CC(OC)O[C@@H]2C (some centres not stated),,1.84% [at 25.3 µM]
C[C@@H]1O[C@@H](O[C@@H]2[C@@H](O[C@@H]3O[C@@H](C)[C@H](O[C@@H]4OC[C@H](O)[C@H](O[C@@H]5OC[C@@H](O)[C@H](O)[C@H]5O)[C@H]4O)[C@@H](O[C@@H]4OC[C@](O)(CO)[C@H]4O)[C@H]3O)[C@H](OC(=O)[C@]34CCC(C)(C)C[C@H]3C3=CCC5[C@@]6(C)C[C@H](O)[C@H](O[C@@H]7O[C@H](CO[C@@H]8OC[C@H](O)[C@H](O)[C@H]8O)[C@@H](O)[C@H](O)[C@H]7O)C(C)(C)C6CC[C@@]5(C)[C@]3(C)C[C@H]4O)OC[C@H]2O)[C@H](O)[C@H](O)[C@H]1O (some centres not stated),,10.7% [at 6.55 µM]
C=C1CCCC2(C)CC3(OC)OC(=O)C(C)=C3CC12 (configuration not stated),,-3.8%
CC(C)=CCC/C(C)=C/CCC1(C)Oc2c(c(O)cc3c2CN(C(CCC(=O)O)C(=O)O)C3=O)CC1O (configuration not stated),,14.2% [at 25.3 µM]
C=C(C(=O)O)C1CCC2(C)CCC(O)C(=C)C2C1 (configuration not stated),,3.64%
CC12CCC3c4ccc(OC5OC(C(=O)O)C(O)C(O)C5O)cc4CCC3C1CCC2O (configuration not stated),,-1.56%
CC(=O)N[C@@H](Cc1c[nH]c2ccccc12)C(=O)N[C@@H](CCC(=O)O)C(=O)N[C@@H](Cc1cnc[nH]1)C(=O)N[C@@H](CC(=O)O)C(=O)Nc1ccc2c(C(F)(F)F)cc(=O)oc2c1 (Ac-WEHD-{AFC}),,7.53% [at 38.5 µM]
C[C@@H]1O[C@@H](O[C@H]2[C@@H](OC(=O)[C@]34CCC(C)(C)CC3C3=CCC5[C@@]6(C)C[C@H](O)[C@H](O[C@@H]7O[C@H](C(=O)O)[C@@H](O)[C@H](O)[C@H]7O)[C@@](C)(C(=O)O)C6CC[C@@]5(C)[C@]3(C)CC4)OC[C@H](O)[C@@H]2O)[C@H](O)[C@H](O)[C@H]1O[C@@H]1OC[C@@H](O)[C@H](O)[C@H]1O (some centres not stated),,7.22% [at 11.6 µM]
CC12CCC(C(OC3OC(COC4OCC(O)(CO)C4O)C(O)C(O)C3O)C1)C(C)(C)O2 (configuration not stated),,-13.1% [at 25.3 µM]
O=C(/C=C\c1ccc(O)cc1)N[C@@H](Cc1ccc(O)cc1)C(=O)O,,18% [at 38.5 µM]
O=C(O)c1cccc(S(=O)(=O)N2CCc3ccccc3C2)c1,,8.54%
C[C@@H]1O[C@@H](O[C@H]2[C@H](O)[C@@H](O[C@@H]3O[C@H](CO)[C@@H](O)[C@H](O[C@@H]4O[C@H](CO)[C@@H](O)[C@H](O)[C@H]4O)[C@H]3O)[C@H](O[C@H]3CC[C@@]4(C)C(=CC[C@@H]5C4CC[C@@]4(C)C5C[C@@H]5OC6(CC[C@@](C)(CO[C@@H]7O[C@H](CO)[C@@H](O)[C@H](O)[C@H]7O)O6)[C@@H](C)[C@@H]54)C3)O[C@@H]2CO)[C@H](O)[C@H](O)[C@H]1O (some centres not stated),,1.28% [at 6.55 µM]
COc1ccc(/C=C/C(=O)O[C@H]2[C@H](O[C@H]3[C@@H]4C=CO[C@@H](O[C@@H]5O[C@H](CO)[C@@H](O)[C@H](O)[C@H]5O)[C@@H]4[C@@]4(CO)O[C@@H]34)O[C@@H](C)[C@H](O)[C@H]2OC(C)=O)cc1,,-6.46% [at 25.3 µM]
COC(=O)C12C(=O)C(C)=C(O)C1(C)C(C)=CC1C3(CO)CCC(O)C(C)(C)C3CCC12C (configuration not stated),,-0.444% [at 25.3 µM]
C=C1[C@H](OC(C)=O)[C@H]2[C@@H](OC(C)=O)[C@](C)(OC(C)=O)C[C@]2(OC(C)=O)C(=O)[C@H](C)/C=C/C(C)(C)C(=O)[C@H](OC(=O)C(C)C)[C@H]1OC(C)=O,,9.67% [at 25.3 µM]
COC(=O)N(C)c1c(N)nc(-c2nn(Cc3ccccc3F)c3ncccc23)nc1N,,9.46%
C=C1C[C@]23C[C@H]1CC[C@H]2[C@@]1(C)CCC[C@@]2(C)C(=O)O[C@@H]([C@@H]3O)[C@@H]12,,-2.58% [at 38.5 µM]
CC(O)CCC1C(CO[C@@H]2O[C@H](CO)[C@@H](O)[C@H](O)[C@H]2O)CC(O)CC1(C)C (some centres not stated),,7.75% [at 38.5 µM]
CC1=C2C[C@H]3O[C@@]3(C)CCC3O[C@@]3(C)C[C@@]2(O)OC1=O (some centres not stated),,-3.5%
O=C(O)Cc1cn(C2OCC(O)C(O)C2O[C@@H]2O[C@H](CO)[C@@H](O)[C@H](O)[C@H]2O)c2ccccc12 (some centres not stated),,-3.21% [at 25.3 µM]
